NS1 inh = influenza NS1 inhibition; Potency, µM (top dose mostly 46.1 µM), without a hit: at the top dose activity, positive = more growth; 270,000 tested, 0.4% active; AID 2326; calls by dose curve; note: potency is the fitted concentration of half-maximal effect; actives are rising curves; nearly all actives have a fitted effect of over 50% in size
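Compounds were scored for reversing the slow growth caused by influenza A NS1 in S. cerevisiae, measured by optical density at 600 nm. Assay medium contained 2% galactose at pH 6.0; NS1-free yeast of the same strain were the positive control.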
Shiga inhibitor = Shiga toxin inhibition; Vero cells, Shiga toxin protein synthesis inhibition reporter; inhibition, % at 38.7 µM; 290,000 tested, 9.2% active; in the data active = inhibition mostly above about 28%, no sharp cut-off; inactive = mostly below about 43%; note: 0% is about no effect
Pf growth 48h = inhibits P. falciparum growth in the first generation, 48 h | P. falciparum luciferase growth in erythrocytes, 48 h | Potency, µM (top dose mostly 28.7 µM), without a hit: top-dose activity change, negative = inhibition, hits mostly inhibitors | 310,000 tested, 5.9% active; note: potency is the fitted concentration of half-maximal effect; % is set by controls: 0 for no effect and ±100 for the full control effect
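Growth was read as firefly luciferase luminescence after a 48 h, 37 C, 5% CO2 exposure of compounds to reporter-bearing P. falciparum cultures (0.1% parasitemia, 2% hematocrit final) in Albumax-supplemented RPMI 1640.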
Cycloheximide cs = counter-screen for Shiga toxin inhibitors: cycloheximide protein synthesis inhibition; cell reporter, cycloheximide protein synthesis inhibition counterscreen; max response, %; 300,000 tested, 12% active; in the data active = max response mostly above about 13%, no sharp cut-off; inactive = mostly below about 14%; note: read at 38.3 µM for the half of the compounds with a filed dose; 0% is about no effect
Pf growth 96h = P. falciparum growth inhibition at 96 hours; P. falciparum luciferase reporter growth, 96 h; Potency, µM (highest dose often 28.7 µM), inactives show at the top dose activity change, negative = inhibition, hits mostly inhibitors; 320,000 tested, 6.9% active; AID 504834; note: potency is the fitted concentration of half-maximal effect; % is set by controls: 0 for no effect and ±100 for the full control effect
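P. falciparum expressing integrated firefly luciferase grown in erythrocytes (2% hematocrit, 0.05% parasitemia final) with compounds for 96 hours at 37 C, 5% CO2. Growth inhibition read as loss of luminescence after adding luciferase detection reagent.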
Active calls of the source: *; ? = inconclusive; . = no result given; + = active, no number. Sampled rows, rich in hits. Any-hit rate of the full collection: about 21%. Unless noted, calls come from the whole dose curve; as a rule, active = well fitted inhibition curve with a large enough effect; inconclusive = small, poorly fitted or top-dose-only effect, or another doubt; inactive = no such curve, though single readings can be large or run the other way.

SMILES | NS1 inh | Shiga inhibitor | Pf growth 48h | Cycloheximide cs | Pf growth 96h
COc1ccc(CCNC(=O)Nc2cccc([N+](=O)[O-])c2)cc1OC | -4% | 1 | -9% | 4 | 39%
Clc1nc(Nc2ccccc2)nc(Nc2ccccc2)n1 | -3% | 22 | 0% | 25* | 36%
CCOC(=O)Nc1sc(C)c(C)c1C(N)=O | 1% | 7 | 10% | -2 | 27%
CCC(=O)NCCc1nc2cc(NC(=O)c3cccs3)ccc2n1C | . | 48* | 290% | 17* | 171%
CN(C)c1ccc(/C=N/NC(=O)c2ccc3nc[nH]c3c2)cc1 | -6% | 22* | 25% | 16* | 32%
Cc1ccc(Sc2ncccc2NC(=O)c2ccccc2Cl)cc1 | -2% | 27 | -3% | -1 | 20%
C/C(=N\NC(=O)c1cccc(N/N=C(\C)c2cc(O)ccc2O)c1)c1cc(O)ccc1O | 10% | 88* | ? | 32* | ?
CC(C)n1cnc2c(oc3ccccc32)c1=O | 2% | 67* | 64% | 32* | 21%
COc1ccc(/C(N)=N/OC(=O)c2ccc(C)c([N+](=O)[O-])c2)cc1OC | -7% | -1 | . | -3 | .
Cc1ccc2nc(N3C(=O)C(O)=C(C(=O)c4cc5ccccc5o4)C3c3cccs3)sc2c1 (stereo unspecified) | 0% | 98* | 147% | 62* | 87%
COc1cc(C#Cc2ccc3cc(C(C)(C)O)oc(=O)c3c2)cc(OC)c1 | . | . | 18% | . | 0%
CCn1ccnc1CN(C)Cc1nc(-c2cccc(Cl)c2)no1 | -6% | 49 | 61% | 30* | 5%
COC(=O)c1ccc(CNC(=O)c2ccc(OCC(=O)N3CCOCC3)c(OC)c2)cc1 | . | . | 23% | . | 43%
COc1ccc(-c2cc(C(=O)N3CC4(C)CC3CC(C)(C)C4)no2)cc1OC (stereo unspecified) | -52% | -4 | 0.93µM* | -3 | ?
Cc1cc(=O)oc2cc(OC(C)C(=O)N3CCCc4ccccc43)ccc12 (stereo unspecified) | -2% | 60 | -3% | 24* | .
O=S(=O)(NCC(c1cccnc1)N1CCc2ccccc2C1)c1ccccc1 (stereo unspecified) | -10% | -4 | -12% | -2 | 50%
CCNC(=O)COc1cccc(C(=O)NCc2ccccc2)c1 | -5% | 26 | -15% | 5 | 16%
CCCOc1cc(CN2CCCCC2)cc(C(C)=O)c1 | 9% | 17 | 8% | -3 | 9.3µM*
CCOc1ccc(N(C)S(=O)(=O)c2ccc(C)c(C(=O)OCC(=O)c3c[nH]c4ccccc34)c2)cc1 | -1% | 3 | 13µM* | 0 | ?
Cc1cc(C)cc(OCC(=O)NC2CCCc3ccccc32)c1 (stereo unspecified) | -19% | 6 | ? | -2 | 8.3µM*
COc1cc(/C=C2\COC/C(=C\c3cc(OC)c(OC)c(OC)c3)C2=O)cc(OC)c1OC | 0% | 44* | 0.37µM* | 28* | 0.83µM*
Cn1c(Cc2ccccc2)nnc1SCC(=O)c1ccc(Br)s1 | -10% | 22 | -5% | 9 | 0%
NC(=O)c1ccsc1NC(=O)COC(=O)Cc1ccccc1 | . | . | -15% | . | ?
CCOc1cc2sc(N3CCC(C(=O)Nc4ccc(C(C)C)cc4)CC3)nc2cc1Br | . | 120* | . | 56* | .
COc1cccc(NC(=O)CCc2c(C)nn(-c3ccc(N4CCOCC4)nn3)c2C)c1 | -6% | 23 | 15% | 11 | -10%
SMILES | NS1 inh | Shiga inhibitor | Pf growth 48h | Cycloheximide cs | Pf growth 96h
CCOc1cc2[nH]c(=S)n(C(C)C)c(=O)c2cc1OCC | 19% | -7 | . | -1 | 8.3µM*
CC(C)(C)C1CCC2(CC1)NC(=S)N(c1ccccc1)N2 (stereo unspecified) | -7% | 42* | ? | 24* | ?
COc1ccc(-c2cc(OC)c3ccccc3n2)cc1 | -39% | + | 48% | 14 | 68%
N#Cc1ccsc1NC(=O)CN1CCCCCC1 | -4% | -4 | . | -4 | -18%
CCN(CC)CCCNC(CC(=O)Nc1cccc([N+](=O)[O-])c1)C(=O)O (stereo unspecified) | -4% | -5 | -7% | -4 | 0%
CCCCCCn1c(N(CC)CC)nc2c1c(=O)[nH]c(=O)n2C | -13% | -26 | -30% | -2 | 1.9µM*
CCCOc1ccc(C(=O)NC(=S)Nc2nc(C)c(C(=O)N(C)C)s2)cc1 | 3% | -10 | . | -4 | -11%
COc1ccc(NC(=O)CSc2nnc(Cc3ccccc3)c(=O)n2N)cc1OC | . | . | 6% | . | 10%
CCNC(=O)COC(=O)c1[nH]c(C)c(C(=O)OC)c1C | . | 71* | 185% | 43* | 305%
Cc1ccc2nc(-c3ccncc3)[nH]c2c1 | -18% | 83* | 175% | 47* | 16%
O=C(NCc1ccccn1)c1cccc(NS(=O)(=O)c2ccc(Br)cc2)c1 | . | . | 5% | . | 6%
CCc1cc2c(SCC(=O)c3ccc(Cl)s3)ncnc2s1 | -5% | 12 | 8% | 10 | .
O=C(C1=C(O)C(=O)N(CCc2ccccc2)C1c1ccncc1)c1cc2ccccc2o1 (stereo unspecified) | -2% | 13 | 11% | 7 | 0%
Cn1cnc2c(N/N=C/c3cccs3)ncnc21 | 2% | 38* | 124% | 31* | 102%
O=C(O)c1cccc([N+](=O)[O-])c1C(=O)Nc1cccc2ccccc12 | 3% | . | -7% | 20* | 53%
CC(=O)Oc1ccccc1-c1nc(/C=C/c2ccccc2)no1 | -15% | 63* | 134% | 47* | -3%
CN=C1SC(CC(=O)Nc2ccccc2F)C(=O)N1C (stereo unspecified) | -10% | 7 | 16% | 2 | 10%
COc1cccc(CNC(=O)COC(=O)CCS(=O)(=O)c2ccc(C)cc2)c1 | . | . | 11% | . | 8%
CN(Cc1ccccc1)C1CCN(Cc2ccccc2[N+](=O)[O-])CC1 | -10% | . | -16% | 3 | 0%
CN(C)c1ccc(CN(C(=O)c2ccccc2Br)C2CCS(=O)(=O)C2)cc1 (stereo unspecified) | -9% | 35* | -13% | 10* | 13µM*
COc1ccc(/C=N/NC(=O)CSCc2ccc([N+](=O)[O-])cc2)cc1OC | -7% | -17 | -25% | 2 | 59%

Source: PubChem (National Center for Advancing Translational Sciences (NCATS))
